According to the supplement of paper PMC7156485:

system: HCC1569; test: H1.0 immunofluorescence intensity relative to DMSO (% of DMSO); higher = stronger H1.0 induction, active = 140 or more; conditions: concentration: 10 µM; 24 h
How it was run: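 Cells were seeded at 800 per well in 384-well plates with RPMI containing 10% FBS; both HCC1569 and TDF lines were used. Compounds were added at 10 µM for 24 h at 37 °C, in triplicate, before fixation in 3.7% formaldehyde and staining with a rabbit anti-H1.0 antibody, an AlexaFluor 647 secondary and DAPI. H1.0 nuclear intensity or cell number is reported as percent of the plate control using the median of replicates, and HCC1569 values were smoothed for positional effects.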
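Also: TDF is a line of transformed human dermal fibroblasts of mesenchymal origin.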

H1.0 immunofluorescence intensity, inactive:
CC(C)(ON=C(C(=O)NC1C(=O)N2C(C(=O)[O-])=C(C[n+]3ccccc3)CSC12)c1csc(N)n1)C(=O)O (configuration not stated) [Ceftazidime] 108, CC(=O)OC1(C(C)=O)CCC2C3C=C(Cl)C4=CC(=O)C5CC5C4(C)C3CCC21C (configuration not stated) [Cyproterone Acetate] 99.8, COc1cc(O)c2c(c1)oc(=O)c1c3cc(O)c(O)cc3oc21 [Wedelolactone] 91.6, CCC(C)(C)c1ccc(CC(C)CN2CC(C)OC(C)C2)cc1 (configuration not stated) [Amorolfine] 110, COc1ccccc1OCC(O)CN1CCN(CC(=O)Nc2c(C)cccc2C)CC1.Cl.Cl (configuration not stated) [Ranolazine.2HCl] 102, CCN(CC)CCNC(=O)c1cc(S(C)(=O)=O)ccc1OC.Cl [Tiapride hydrochloride] 99.3, CCCNCC(O)COc1ccccc1C(=O)CCc1ccccc1.Cl [(S)-(-)-propafenone hydrochloride] 111, O=C(O)CO.[NH2-].[NH2-].[Pt+2] [Nedaplatin] 104, O=[N+]([O-])c1cc(S(=O)(=O)Nc2ccc(O)c3ccccc23)ccc1Cl [4-chloro-N-(4-hydroxy-1-naphthyl)-3-nitrobenzenesulfonamide] 115, CCOC(=O)c1c2c3c(cccc3[nH]c1=O)C(=O)c1ccccc1-2 99.9, C1COC(NC(C2CC2)C2CC2)=N1.O=P(O)(O)O [Rilmenidine phosphate] 103, CCCCCCCCC=CCCCCCCCCC(=O)O [10(E)-Nonadecenoic acid] 101, Nc1ncnc2c1ncn2C1CCCC1 [9-cyclopentyladenine] 84.6, CC[C@H](C(=O)Nc1ccccc1N1CCCC1)c1ccccc1 [(2S)-2-Phenyl-N-[2-(1-pyrrolidinyl)phenyl]butanamide] 105, CCCCCCCCC=CCC=CCC=CCCCC(=O)NCCO [Mead ethanolamide] 96.2, CCCCCOc1ccccc1C(O)CC#CCCCC(=O)OC (configuration not stated) 89.2, CN1CCCN=C1C=Cc1cccs1.O=C(O)c1cc2ccccc2c(Cc2c(O)c(C(=O)O)cc3ccccc23)c1O [Pyrantel Pamoate] 115, C[C@H](C#Cc1ccc(Cc2ccc(F)cc2)s1)N(O)C(N)=O 99.7, NC(=S)NCCCC(N)C(=O)O (configuration not stated) [Thiocitrulline] 95.7, COc1ccc(CCNCC(O)c2ccc(O)cc2)cc1OC (stereo not drawn) [R(-)-Denopamine] 105, COc1ccc2c(c1)CC[C@@H]1[C@@H]2CC[C@]2(C)[C@@H](NCCCCCCN3C(=O)C=CC3=O)CC[C@@H]12.O 107, N#CC(=Cc1ccc(O)c(O)c1)C(=O)NCc1ccccc1 121, CN(C)CCOc1cc(-c2cn[nH]c2)ccc1NC(=O)C1COc2ccccc2O1 (configuration not stated) 112, CC(C)(C)C1(O)CCN2CC3c4ccccc4CCc4cccc(c43)C2C1.Cl (racemic) 91, CCC(C)C(=O)OC1CC(C)C=C2C=CC(C)C(CCC3CC(O)CC(=O)O3)C21 (configuration not stated) [Lovastatin] 106, Cl.NC(N)=NC(=O)Cc1c(Cl)cccc1Cl [Guanfacine hydrochloride] 91.5, CCN(CC)CCNC(=O)c1cc(Cl)c(N)cc1OC.Cl [Metoclopramide hydrochloride] 87.4
